# According to PubChem BioAssay (NCATS):
# Results filed as inconclusive are left out. Unmarked numbers belong to inactive results. Activity calls are given as the source filed them. Calls follow the shape of the dose curve; as a rule, active = well fitted cell-killing curve with a large enough effect; inconclusive = small, poorly fitted or top-dose-only effect, or effect the other way; inactive = no such curve, though single readings can be large or run the other way.
# Experiment: Quantitative High-Throughput drug screen in 47 multiple myeloma cell lines against the NCATS MIPE library collection: PCM6_Riken cell viability assay (AID 1919870); also: nearly all actives have a fitted effect of over 30% in size
# Conditions: CellTiter-Glo ATP, 48 h; series mostly up to 45.8 µM; viability (% of control): at the top concentration
# From the text: PI: Beverly A. Mock Ph.D.
# Laboratory of Cancer Biology and Genetics,
# Center for Cancer Research, National Cancer Institute,
# National Institute of Health, Bethesda, Maryland
# Drug resistance and disease progression are common in multiple myeloma (MM) patients, underscoring the need for new therapeutic combinations. […] We hypothesized that effective combinations would reduce MYC expression and enhance p16 activity. […] These preclinical data identify potentially useful drug combinations for evaluation in drug-resistant MM and reveal potential mechanisms of combined drug sensitivity.
# Described herein is the primary MIPE qHTS used to cherrypick compounds. Validated compounds were then further tested for potential synergistic activiy.
# [1] Peat TJ, Gaikwad SM, Dubois W, Gyabaah-Kessie N, Zhang S, Gorjifard S, Phyo Z, Andres M, Hughitt VK, Simpson RM, Miller MA, Girvin AT, Taylor A, Williams D, D'Antonio N, Zhang Y, Rajagopalan A, Flietner E, Wilson K, Zhang X, Shinn P, Klumpp-Thomas C, McKnight C, Itkin Z, Chen L, Kazandijian D, Zhang J, Michalowski AM, Simmons JK, Keats J, Thomas CJ, Mock BA. Drug combinations identified by high-throughput screening promote cell cycle transition and upregulate Smad pathways in myeloma. Cancer Lett. 2023 Aug 1;568:216284. doi: 10.1016/j.canlet.2023.216284. Epub 2023 Jun 24. PMID: 37356470; PMCID: PMC10408729.
# SEQUENCE No. (e.g., 1, 2, 3, etc.); […] (e.g., Cells, Incubation, Reagent, etc.); VALUE and DESCRIPTION.
# 1; Cells; 5 uL; white, solid bottom 1536-well Greiner assay plate.
# 2; Compounds; 23 nL; Kalypsis pin tool (Wako USA) equipped with a 1536-well pin head to transfer to the assay plates.
# 3; Incubation; 48 hours; 37C incubation.
# 4; Reagent;5uL; CellTiter Glo (Promega).
# 5; Detector; 425V; Luminescence; Viewlux PerkinElmer.
# NOTES (numbers refer to Sequence numbers above)
# 1. The cell-based screening methods employed in this study were like those previously published. Briefly, the corresponding myeloma cell lines were screened in 1,536-well plates with 500 cells, 5-uL per well for inhibition of cell viability (assessed by measuring ATP levels with CellTiterGlo).
# 2. NCATS MIPE 4.0 library of approved and investigational drugs were added using the Kalypsis pin tool. Wells treated with DMSO only for 100% viability and media only for 0% viability were used as controls.
# 3. The assay plates were covered and incubated for 48 hours in a 37C, 5% CO2 incubator with controlled humidity.
# 4. After 48 hours, CellTilter-GloTM luminescent substrate mix (Promega) reagent was added to the assay plate and plates we incubated for 5 min at room temperature.
# 5. Signal was measured as median relative luminescence units on a ViewLux (PerkinElmer) multiplate reader.
# [1] Heske CM, Davis MI, Baumgart JT, Wilson K, Gormally MV, Chen L, Zhang X, Ceribelli M, Duveau DY, Guha R, Ferrer M, Arnaldez FI, Ji J, Tran HL, Zhang Y, Mendoza A, Helman LJ, Thomas CJ. Matrix Screen Identifies Synergistic Combination of PARP Inhibitors and Nicotinamide Phosphoribosyltransferase (NAMPT) Inhibitors in Ewing Sarcoma. Clin Cancer Res. 2017 Dec 1;23(23):7301-7311. doi: 10.1158/1078-0432.CCR-17-1121. Epub 2017 Sep 12. PMID: 28899971; PMCID: PMC6636827.
# Potency is read from the fitted curve at half-maximal effect.
SMILES,Potency,viability (% of control)
CN1CCCC(n2nc(Cc3ccc(Cl)cc3)c3ccccc3c2=O)CC1 (stereo not given),3.32 µM (active),
Cc1cc(NS(=O)(=O)c2ccc(N)cc2)no1,,79.1%
COc1ccccc1OCC(O)COC(N)=O (stereo not given),,115%
CC(C)OC(=O)C(C(=O)OC(C)C)=C1SC=CS1,,101%
CN1CCN(c2c(F)cc3c(=O)c(C(=O)O)cn(CCF)c3c2F)CC1,,101%
CNCC[C@H](Oc1cccc2ccccc12)c1cccs1,3.72 µM (active),
O=C(O)CSCC(=O)NC1CCSC1=O (stereo not given),,125%
CCCN[C@H]1CCc2nc(N)sc2C1,,104%
CCn1cc(C(=O)O)c(=O)c2cc(F)c(N3CCNCC3)cc21,,129%
COC(c1ccccc1)(c1ccccc1)[C@H](Oc1nc(C)cc(C)n1)C(=O)O,,137%
CC(C)(C#N)c1cc(Cn2cncn2)cc(C(C)(C)C#N)c1,,102%
Cc1oc(=O)oc1CN1CCN(c2cc3c(cc2F)c(=O)c(C(=O)O)c2n3C(C)S2)CC1 (stereo not given),,100%
CCOC(=O)[C@H](CCc1ccccc1)N[C@H]1CCc2ccccc2N(CC(=O)O)C1=O,20.9 µM (active),
O[C@@H](CNC[C@H](O)[C@H]1CCc2cc(F)ccc2O1)[C@@H]1CCc2cc(F)ccc2O1,16.6 µM (active),
S=P(N1CC1)(N1CC1)N1CC1,,103%
Nc1nc(=S)c2[nH]cnc2[nH]1,7.43 µM (active),
CCCOc1ccc(C(=O)OCCN(CC)CC)cc1N,,83%
COc1nc(N)nc2c1ncn2[C@@H]1O[C@H](CO)[C@@H](O)[C@@H]1O,,142%
O=NN(CCCl)C(=O)NC1CCCCC1,,123%
C[C@@H](NCCCc1cccc(C(F)(F)F)c1)c1cccc2ccccc12,,103%

SMILES,Potency,viability (% of control)
CC1=NN(c2ccccc2)C(=O)C1,,153%
Nc1nc(N)nc(-c2cc(Cl)ccc2Cl)n1,,99.8%
Cn1c(=O)c2c(ncn2CC(O)CO)n(C)c1=O (stereo not given),,125%
CS(=O)(=O)c1ccc([C@@H](O)[C@@H](CO)NC(=O)C(Cl)Cl)cc1,16.6 µM (active),
CCN(CC)CCn1c(=O)c(Cc2ccc(OC)cc2)nc2ccccc21,,105%
CN1CCN(c2c(F)cc3c(=O)c(C(=O)O)cn4c3c2OCN4C)CC1,,134%
OC(Cn1cncn1)(Cn1cncn1)c1ccc(F)cc1F,,135%
O=S(=O)(c1cccc2cnccc12)N1CCCNCC1,16.6 µM (active),
CCOC(=O)[C@H](CCc1ccccc1)N[C@H]1CS[C@H](c2cccs2)CN(CC(=O)O)C1=O,1.05 µM (active),
Cc1nnc(NS(=O)(=O)c2ccc(N)cc2)s1,1.18 µM (active),
CCc1c2c(nc3ccc(OC(=O)N4CCC(N5CCCCC5)CC4)cc13)-c1cc3c(c(=O)n1C2)COC(=O)[C@]3(O)CC,13.2 µM (active),
C[C@@H]1CN(c2c(F)c(N)c3c(=O)c(C(=O)O)cn(C4CC4)c3c2F)C[C@H](C)N1,,166% [at 23.2 µM]
CNC(=O)c1cc(Oc2ccc(NC(=O)Nc3ccc(Cl)c(C(F)(F)F)c3)cc2)ccn1,7.43 µM (active),
Cc1ncc([N+](=O)[O-])n1CCO,,135%
COc1cc(NS(=O)(=O)c2ccc(N)cc2)nc(OC)n1,,120%
COc1cc(NCc2ccc3nc(N)nc(N)c3c2C)cc(OC)c1OC,4.69 µM (active),
CCCCc1oc2ccc(NS(C)(=O)=O)cc2c1C(=O)c1ccc(OCCCN(CCCC)CCCC)cc1,11.8 µM (active),
COc1ccc2cc3[n+](cc2c1OC)CCc1cc2c(cc1-3)OCO2,11.8 µM (active),
CCOC(=O)c1ccc(OC(=O)CCCCCN=C(N)N)cc1,,115%
CC[C@H](NC(C)C)[C@H](O)c1ccc(O)c2[nH]c(=O)ccc12,,121%
